According to PubChem BioAssay (NCATS):
Records with an inconclusive call do not appear. Activity calls are given as the source filed them. Unless noted, calls follow the shape of the dose curve; as a rule, active = well fitted curve in the direction sought with a large enough effect; inconclusive = small, poorly fitted or top-dose-only effect, or another doubt; inactive = no such curve, though single readings can be large; an effect the other way counts as inactive or inconclusive.

How the values were obtained:
[1] = biological target: Muscarinic acetylcholine receptor M1 (Rattus norvegicus) (UniProt P08482); assay: qHTS Assay for Antagonists of Acetylcholine Muscarinic M1 Receptor: Measurement of IP-One Response (AID 944); also: nearly all actives have a fitted effect of over 75% in size
Procedure, shortened: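 Antagonist mode with rat M1 receptor transfected into CHO cells. Compound is added first for 10 min, carbachol at its EC80 follows for 30 min, and lysis reagents then allow TR-FRET detection of accumulated IP1.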

[2] = biological target: Pyruvate kinase (Leishmania mexicana) (UniProt Q27686); assay: qHTS Validation Assay for Inhibitors of Leishmania Mexicana Pyruvate Kinase (AID 945);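 also: 0% = DMSO only neutral control wells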
Procedure, shortened: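 Mutant LmPYK (E451W), 0.2 nM, plus 0.5 mM PEP and 0.1 mM ADP in 50 mM imidazole pH 7.2 containing 0.01% Tween 20 and 0.05% BSA. Incubated 1 h at room temperature; luminescence via PKLight, normalized to DMSO.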

[3] = biological target: Glucagon-like peptide 1 receptor (Homo sapiens) (UniProt P43220); assay: qHTS of GLP-1 Receptor Agonists: LOPAC Validation (AID 624148);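 also: luminescence from a luciferase reporter switched on by cAMP; 0% is about no effect; higher luminescence signal means agonism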
Procedure, shortened: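 Agonism scored as increased luciferase luminescence driven by cAMP in HEK293 clones carrying GLP-1R. Cells settled 12 hours, received compound for 4-6 hr at 37 deg C, 5% CO2, and were read after 12 min detection reagent at RT.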

[4] = qHTS of Nrf2 Activators: LOPAC Validation (AID 624149); also: 0% is about no effect
Procedure, shortened: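 Cells (AREc32_Fluc) are plated at 1000 per well in OPTI-MEM containing 5% FBS and left overnight. Compounds are pinned in and incubated 24 hr at 37 deg C, and firefly luciferase is detected with Steady-Glo.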

[5] = HTS Assay for Allosteric Antagonists of the Human D2 Dopamine Receptor: Hit Validation in HTRF (AID 624455);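 also: stable D1 dopamine receptor cell line scored for blocking the D1 response; % is scaled to controls: 0 for no effect and ±100 for the full control effect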
Procedure, shortened: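 Inhibition of the D1-mediated response is measured by HTRF in cells that stably express the D1 dopamine receptor. Compounds reaching this step are hits from calcium-flux antagonism testing at EC80 dopamine in inducible Hek293 Trex D2 cells.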

[6] = qHTS Assay for Identification of Small Molecule Agonists for Hypoxia Response Element Signaling Pathway (AID 914; active = well fitted activation curve with a large enough effect in the signal ratio, with a control signal flat, not every such curve was filed as active; the % refers to the signal ratio; also: % of control where 0% means no effect); details: ME-180 (cervical carcinoma) HRE-bla reporter, beta-lactamase ratio, CoCl2, 17 h; activation: hits give high values
Procedure, shortened: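 Reporter activity (beta-lactamase, CCF4 460nm/530nm ratio) in HRE-bla ME-180 cells is recorded after 17 h compound exposure with EC50 CoCl2 at 37 degrees Celsius. AC50 values come from titration data.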

[7] = biological target: Cytochrome P450 2C9 (Homo sapiens) (UniProt P11712); assay: qHTS Assay for Inhibitors and Substrates of Cytochrome P450 2C9 (AID 883); also: % is scaled to controls: 0 for no effect and ±100 for the full control effect; nearly all actives have a fitted effect of over 60% in size
Procedure, shortened: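 Turnover of Luciferin-H (100uM, KM) by 10nM human CYP2C9 was measured over 60 min at 37C with NADPH regeneration; inhibitors and some substrates reduce luminescence. Data normalized to sulphaphenazole 57uM.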

[8] = biological target: Cytochrome P450 2C19 (Homo sapiens) (UniProt P33261); assay: qHTS Assay for Inhibitors and Substrates of Cytochrome P450 2C19 (AID 899); also: % is scaled to controls: 0 for no effect and ±100 for the full control effect; nearly all actives have a fitted effect of over 60% in size
Procedure, shortened: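 Reactions contain 5nM enzyme, 10uM Luciferin-H EGE (KM) and 50mM KPO4; compound preincubates 10 min at 37C, NADPH regeneration starts turnover for 60 min. Luminescence after detection reagent gives activity.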

[9] = qHTS Assay for Identification of Small Molecule Antagonists for NFkB Signaling Pathway (AID 895; active = well fitted inhibition curve with a large enough effect in the signal ratio, with a control signal flat, not every such curve was filed as active; the % refers to the signal ratio; also: % is scaled to controls: 0 for no effect and ±100 for the full control effect)
Procedure, shortened: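 Beta-lactamase reporter read-out (460 and 530 nm emission ratio, 405 nm excitation, 2 hrs substrate loading RT) after 5 hr stimulation with 10 pM TNF alpha in compound-treated NFkB-bla ME-180 cells in low-serum medium.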

[10] = Cell Viability - BJ (AID 421; calls by dose curve;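 also: potency is read from the fitted curve at half-maximal effect; cells exposed to compound for 40 hours at 37 °C before readout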); details: BJ fibroblast viability, qHTS
Procedure, shortened: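 Normal human BJ foreskin fibroblasts, 1500/well in complete medium, treated 40 hr at 37 °C. Cellular ATP by CellTiter-Glo luminescence; normalized to DMSO and 100 uM tamoxifen, AC50 from Hill fit.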

[11] = Cell Viability - Jurkat (AID 426;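 active = dose-dependent loss of cell ATP signal giving a full or clear fitted curve, ranked by lower potency value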; also: potency is read from the fitted curve at half-maximal effect); details: qHTS
Procedure, shortened: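 Cells of the human T-cell leukemia line Jurkat (E6-1) are seeded at 5000 per well, treated with compound across a concentration range for 40 hours at 37 °C, then lysed with CellTiter-Glo; luminescence reports ATP.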

[12] = Cell Viability - Hek293 (AID 427;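 active = compounds whose dose-response curve shows a full or clear partial loss of cell viability, called from curve shape rather than a numeric limit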;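 also: potency is read from the fitted curve at half-maximal effect; cells exposed to compound for 40 hours at 37 °C before reading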); details: qHTS
Procedure, shortened: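 HEK293 cells in complete medium were exposed to compound for 40 hr at 37 °C, then cellular ATP was read by CellTiter-Glo luminescence. Data were normalized to DMSO (basal) and 100 uM tamoxifen (100% inhibition), and AC50 came from Hill fits.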

[13] = Cell Viability - HepG2 (AID 433; calls by dose curve;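 also: potency is read from the fitted curve at half-maximal effect; potency for ATP loss meaning cytotoxicity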); details: qHTS
Procedure, shortened: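 Read-out is luciferase-based quantitation of cellular ATP as a measure of viable HepG2 cells after 40 h treatment at 37 °C. Signal decrease is scaled between DMSO-only and 100 uM tamoxifen controls, with AC50 fitted by the Hill equation.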

[14] = Cell Viability - MRC5 (AID 434; calls by dose curve;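 also: potency is read from the fitted curve at half-maximal effect; potency reflects cytotoxicity seen as loss of intracellular ATP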); details: MRC5 lung fibroblast viability, qHTS
Procedure, shortened: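 AC50 values come from Hill-equation fits of intracellular ATP loss, measured by CellTiter-Glo luminescence. Normal lung fibroblasts (MRC5) had 40 hr compound treatment at 37 C, normalized between DMSO and 100 uM tamoxifen.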

[15] = Cell Viability - SK-N-SH (AID 435; calls by dose curve;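 also: potency is read from the fitted curve at half-maximal effect; compound exposure lasted 40 h at 37 °C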); details: SK-N-SH neuroblastoma cell viability qHTS
Procedure, shortened: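 Luminescent ATP signal served as the viability read-out after 40 hours of compound treatment of human neuroblastoma SK-N-SH cells. Concentration-response data, scaled between DMSO and 100 uM tamoxifen, gave AC50 values by standard Hill modeling.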

[16] = Cell Viability - NIH 3T3 (AID 541); details: NIH 3T3 cell viability, qHTS; activity change, negative = cytotoxicity: at 92.2 µM (top of the series);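 also: plate controls were DMSO alone for no effect and tamoxifen positive control for full effect; nearly all actives have a fitted effect of over 25% in size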
Procedure, shortened: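 Cells seeded at 1000/well, rested 5 hr at 37 °C, then dosed and incubated 40 hr at 37 °C. CellTiter-Glo added, 20 min room temperature, luminescence read. AC50 by Hill fit.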

[17] = Cell Viability - HUV-EC-C (AID 542); also: % is scaled to controls: 0 for no effect and ±100 for the full control effect; nearly all actives have a fitted effect of over 35% in size
Procedure, shortened: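 Cells were seeded at 1000 per well and incubated 5 hr at 37 °C before compound addition. After 40 hr at 37 °C, CellTiter-Glo reagent was added for 20 min and luminescence read. AC50 values came from Hill-equation modelling.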

[18] = Cell Viability - H-4-II-E (AID 543); also: % is scaled to controls: 0 for no effect and ±100 for the full control effect; nearly all actives have a fitted effect of over 35% in size
Procedure, shortened: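 Cells seeded at 1500 per well and rested 5 hr; compounds added; 40 hr incubation at 37 °C; CellTiter-Glo added, 20 min at room temperature; luminescence read. Hill-equation fits gave AC50.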

[19] = Cell Viability - SH-SY5Y (AID 544); details: SH-SY5Y neuroblastoma cell viability; viability change, negative = cytotoxic: at 92.2 µM (top of the series);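 also: 0% = DMSO alone and -100% = 100 µM tamoxifen; nearly all actives have a fitted effect of over 55% in size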
Procedure, shortened: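 Cells were plated at 1500 per well and allowed 5 hr at 37 °C. Compounds were added across a concentration range and incubated 40 hr at 37 °C. CellTiter-Glo was added for 20 min at room temperature before luminescence reading.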

[20] = Cell Viability - Mesenchymal (AID 546); details: mesenchymal cells viability, qHTS; activity change, negative = cytotoxicity: at 91.7 µM (top of the series);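 also: cells exposed to compound for 40 hours before reading; 0% = DMSO only and -100% = 100 µM tamoxifen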
Procedure, shortened: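 CellTiter-Glo luminescence (intracellular ATP, 20 min room temperature) after 40 hr compound exposure at 37 °C of 1000 glomerulus-derived human kidney mesenchymal cells/well; AC50 values obtained by fitting qHTS concentration-response data to the Hill equation.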

Sequence of Cytochrome P450 2C19 (Homo sapiens) (P33261 whole entry, looked up): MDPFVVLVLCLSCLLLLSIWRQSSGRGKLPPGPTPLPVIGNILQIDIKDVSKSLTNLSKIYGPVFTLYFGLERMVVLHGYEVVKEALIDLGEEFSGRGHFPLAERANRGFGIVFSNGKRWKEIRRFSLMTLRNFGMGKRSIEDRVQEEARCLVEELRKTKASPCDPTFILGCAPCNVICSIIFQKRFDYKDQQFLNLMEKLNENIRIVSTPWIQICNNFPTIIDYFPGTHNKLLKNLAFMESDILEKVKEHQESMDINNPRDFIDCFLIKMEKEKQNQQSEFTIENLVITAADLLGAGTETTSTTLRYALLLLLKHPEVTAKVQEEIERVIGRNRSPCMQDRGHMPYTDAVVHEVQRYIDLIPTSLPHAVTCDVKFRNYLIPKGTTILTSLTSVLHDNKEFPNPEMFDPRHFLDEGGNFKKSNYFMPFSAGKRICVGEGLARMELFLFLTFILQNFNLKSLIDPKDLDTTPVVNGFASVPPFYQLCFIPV
Sequence of Cytochrome P450 2C9 (Homo sapiens) (P11712 whole entry, looked up): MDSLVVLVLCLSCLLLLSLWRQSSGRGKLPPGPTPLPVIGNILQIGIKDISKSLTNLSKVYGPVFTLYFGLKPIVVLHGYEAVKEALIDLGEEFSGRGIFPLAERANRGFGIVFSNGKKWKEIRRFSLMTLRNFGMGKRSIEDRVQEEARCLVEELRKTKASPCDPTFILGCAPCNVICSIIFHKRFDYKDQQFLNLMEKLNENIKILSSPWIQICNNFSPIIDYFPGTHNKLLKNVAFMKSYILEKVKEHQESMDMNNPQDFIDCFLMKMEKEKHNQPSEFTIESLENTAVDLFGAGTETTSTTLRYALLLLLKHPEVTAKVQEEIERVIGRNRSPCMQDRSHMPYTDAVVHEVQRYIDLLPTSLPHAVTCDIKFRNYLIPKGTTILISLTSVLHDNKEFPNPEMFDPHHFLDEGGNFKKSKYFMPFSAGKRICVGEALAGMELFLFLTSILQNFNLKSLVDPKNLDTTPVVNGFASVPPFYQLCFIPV
Sequence of Glucagon-like peptide 1 receptor (Homo sapiens) (P43220 whole entry, looked up): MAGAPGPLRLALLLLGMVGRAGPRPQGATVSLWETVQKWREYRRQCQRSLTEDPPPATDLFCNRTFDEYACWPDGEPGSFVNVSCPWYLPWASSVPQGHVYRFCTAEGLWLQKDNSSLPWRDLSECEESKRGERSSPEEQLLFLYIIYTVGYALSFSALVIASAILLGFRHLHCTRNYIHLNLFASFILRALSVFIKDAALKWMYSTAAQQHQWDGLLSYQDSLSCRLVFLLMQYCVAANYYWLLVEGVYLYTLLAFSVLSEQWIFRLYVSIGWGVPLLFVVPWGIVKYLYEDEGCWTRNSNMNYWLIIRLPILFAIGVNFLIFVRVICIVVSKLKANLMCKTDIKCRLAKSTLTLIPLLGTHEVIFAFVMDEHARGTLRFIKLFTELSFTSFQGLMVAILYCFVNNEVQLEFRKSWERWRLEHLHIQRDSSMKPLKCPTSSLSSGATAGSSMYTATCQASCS
Sequence of Pyruvate kinase (Leishmania mexicana) (Q27686 2-499 E452W): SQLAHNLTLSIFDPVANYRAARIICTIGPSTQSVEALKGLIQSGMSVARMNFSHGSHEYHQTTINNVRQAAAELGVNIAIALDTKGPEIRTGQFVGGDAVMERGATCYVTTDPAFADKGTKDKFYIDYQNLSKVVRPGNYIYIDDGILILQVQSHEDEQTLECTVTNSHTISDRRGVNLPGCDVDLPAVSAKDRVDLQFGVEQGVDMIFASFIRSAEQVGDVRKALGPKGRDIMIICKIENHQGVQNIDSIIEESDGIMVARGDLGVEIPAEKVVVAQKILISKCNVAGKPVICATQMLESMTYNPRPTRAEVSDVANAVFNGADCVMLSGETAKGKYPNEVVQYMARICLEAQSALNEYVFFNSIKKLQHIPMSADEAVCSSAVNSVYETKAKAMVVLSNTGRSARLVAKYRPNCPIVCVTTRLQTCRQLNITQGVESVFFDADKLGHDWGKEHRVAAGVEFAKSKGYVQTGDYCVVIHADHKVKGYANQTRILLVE
Sequence of Muscarinic acetylcholine receptor M1 (Rattus norvegicus) (P08482 whole entry, looked up): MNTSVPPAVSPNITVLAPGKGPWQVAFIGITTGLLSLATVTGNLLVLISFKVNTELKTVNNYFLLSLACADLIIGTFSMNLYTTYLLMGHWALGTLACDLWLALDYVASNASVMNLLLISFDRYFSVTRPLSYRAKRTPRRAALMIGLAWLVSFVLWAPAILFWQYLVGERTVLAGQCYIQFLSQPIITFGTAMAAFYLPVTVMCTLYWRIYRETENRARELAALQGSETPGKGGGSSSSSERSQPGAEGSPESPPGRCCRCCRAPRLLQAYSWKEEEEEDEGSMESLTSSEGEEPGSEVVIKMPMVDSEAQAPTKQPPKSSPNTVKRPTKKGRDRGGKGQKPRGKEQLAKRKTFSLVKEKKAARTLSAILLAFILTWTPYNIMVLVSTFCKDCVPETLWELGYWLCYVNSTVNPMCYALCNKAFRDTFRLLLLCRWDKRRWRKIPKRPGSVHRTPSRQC

CC[C@@H](CO)Nc1nc(NCc2ccccc2)c2ncn(C(C)C)c2n1
inactive: Potency [1] | outcome [2] | outcome [3] | outcome [4] | outcome [5]

NS(=O)(=O)c1cc2c(cc1Cl)N[C@H](Cc1ccccc1)NS2(=O)=O
inactive: activation [6] 4.65%

COc1ccc2cc1Oc1ccc(cc1)C[C@H]1c3cc(c(OC)cc3CCN1C)Oc1c(OC)c(OC)cc3c1[C@@H](C2)N(C)CC3
inactive: Potency [7] | Potency [8]

Cc1cn([C@H]2C[C@H](N=[N+]=[N-])[C@H](CO)O2)c(=O)[nH]c1=O
inactive: Potency [9]

O=C(O)c1cc(N=Nc2ccc([N+](=O)[O-])cc2)ccc1O
inactive: Potency [10] > 92 µM | Potency [11] > 92 µM | Potency [12] > 92 µM | Potency [13] > 92 µM | Potency [14] > 92 µM | Potency [15] > 92 µM | activity change, negative = cytotoxicity [16] -24.1% | Potency [17] | Potency [18] | Potency [19] | Potency [20]
